Source: PubChem BioAssay (NCATS)
Inconclusive results are not listed. Activity calls are given as the source filed them. The call rests on the fitted dose curve; in most records, active means well fitted curve in the direction sought with a large enough effect; inconclusive means small, poorly fitted or top-dose-only effect, or another doubt; inactive means no such curve, though single readings can be large; an effect the other way counts as inactive or inconclusive.

Columns and labels:
[1] = MultiTox-Fluor Cytotoxicity Assay - LYMP1-003 - Dead Cells (AID 961); further: nearly all actives have a fitted effect of over 70% in size
In short: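 LYMP1-003 human lymphoblastoid cells (2500/well) exposed to compound 16 h at 37 C in complete medium; dead-cell protease read with bis-AAF-R110 fluorescence (Ex/Em 485/520) after 60 min at room temperature. Normalized to DMSO and 15 uM tetraoctylammonium bromide; AC50 from Hill fit.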

[2] = MultiTox-Fluor Cytotoxicity Assay - LYMP1-003 - Live Cells (AID 962);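 further: cytotoxic hits lower the live-cell protease signal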
In short: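 qHTS, 1536-well; 2500 cells/well LYMP1-003; 5 hr 37 C settle; cpd 16 hr 37 C; MultiTox-Fluor reagent 60 min RT; live-cell protease fluor. 405/510; Hill-fit AC50; tetraoctylammonium bromide pos. ctrl.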

[3] = Cell Viability - LYMP1-003 - Assay at 24 hr (AID 963)
In short: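 Cells seeded at 2500/well, 5 hr at 37 C; compounds added; 24 hr at 37 C; CellTiter-Glo added, 30 min room temperature; luminescence read. Decrease in ATP taken as cytotoxicity, AC50 from Hill modelling.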

[4] = Cell Viability - LYMP1-003 - Assay at 40 hr (AID 964); further: series mostly up to about 92 µM; nearly all actives have a fitted effect of over 60% in size
In short: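 Cells were seeded at 2500 per well and incubated 5 hr at 37 C. Compounds were added across a concentration series and left 40 hr at 37 C. CellTiter-Glo was added for 30 min at room temperature before luminescence reading.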

[5] = Cell Viability - LYMP2-003 (AID 965);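 further: cells exposed to compounds for 24 h before reading; nearly all actives have a fitted effect of over 50% in size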
In short: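 Human lymphoblastoid LYMP2-003 cells, 2500/well, exposed to compounds for 24 h at 37 C in complete medium. Viability read as intracellular ATP by CellTiter-Glo luminescence; AC50 from Hill-equation fits of qHTS concentration-response data.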

[6] = Cell Viability - LYMP2-004 (AID 966); further: nearly all actives have a fitted effect of over 65% in size
In short: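 Cells seeded 2500/well, rested 5 hr at 37 C, dosed across a concentration series, incubated 24 hr at 37 C, then CellTiter-Glo added for 30 min at room temperature and luminescence read. Hill fitting gave AC50.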

[7] = Cell Viability - LYMP2-005 (AID 967); further: series mostly up to about 92 µM
In short: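 Human lymphoblastoid LYMP2-005 cells, 2,500 per well in complete medium, rested 5 h at 37C then compound-treated 24 h at 37C. Intracellular ATP read by CellTiter-Glo luminescence after 30 min at room temperature; AC50 from Hill-equation fits of concentration-response data.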

[8] = Cell Viability - LYMP2-009 (AID 968); further: series mostly up to about 92 µM; nearly all actives have a fitted effect of over 55% in size
[9] = Cell Viability - LYMP2-011 (AID 969); further: nearly all actives have a fitted effect of over 60% in size
In short: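 2500 cells/well, 5 hr 37 C; compound added, 24 hr 37 C; CellTiter-Glo 30 min RT; luminescence. qHTS concentration-response, Hill-equation AC50. Tetraoctylammonium bromide positive control.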

[10] = Cell Viability - LYMP2-013 (AID 970); further: series mostly up to about 92 µM; nearly all actives have a fitted effect of over 55% in size
In short: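 qHTS; 2500 lymphoblastoid cells/well; 5 hr 37 C settle; cpd 24 hr 37 C; CellTiter-Glo, 30 min RT; luminescence. AC50 = Hill fit.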

[11] = Cell Viability - LYMP2-015 (AID 971); further: nearly all actives have a fitted effect of over 55% in size
In short: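 Luminescent ATP read-out (CellTiter-Glo) served as the viability measure after lymphoblastoid cells were exposed to compounds for 24 hours at 37 C. Concentration-response data were fitted with the Hill equation to give AC50.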

[12] = Cell Viability - LYMP2-017 (AID 972); further: series mostly up to about 92 µM; nearly all actives have a fitted effect of over 55% in size
In short: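 2500 cells/well, 5 h 37 C; cpd 24 h 37 C in complete medium; CellTiter-Glo, 30 min RT; luminescence (ATP). AC50 via Hill fit, qHTS.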

[13] = Cell Viability - LYMP2-019 (AID 973); further: nearly all actives have a fitted effect of over 55% in size
In short: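 Luminescent ATP read-out (CellTiter-Glo, 30 min room temperature) served as the viability measure after 24 hr treatment of lymphoblastoid cells at 37 C. Concentration-response data were fitted to the Hill equation for AC50.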

[14] = Cell Viability - LYMP2-021 (AID 974)
In short: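 Plate 2500 lymphoblastoid cells per well and incubate 5 hr at 37 C. Add compounds over a concentration range and incubate 24 hr at 37 C. Add CellTiter-Glo, wait 30 min at room temperature, read luminescence.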

[15] = Cell Viability - LYMP2-023 (AID 975)
In short: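 2500 cells/well, 5 hr 37 C; cpd 24 hr 37 C; CellTiter-Glo, 30 min RT; luminescence. qHTS conc-response, Hill fit -> AC50. Pos ctrl tetraoctylammonium bromide.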

[16] = Cell Viability - LYMP2-025 (AID 976); further: series mostly up to about 92 µM
In short: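 Seed 2500 LYMP2-025 cells/well; 5 hr at 37 C; add compound; 24 hr at 37 C; add CellTiter-Glo; 30 min RT; read luminescence. AC50 from Hill-modelled concentration-response.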

[17] = Cell Viability - LYMP2-002 (AID 977);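 further: series mostly up to about 92 µM; compound exposure lasted 24 h at 37 °C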
In short: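 Cytotoxicity is scored as concentration-dependent loss of cellular ATP in a human lymphoblastoid line after 24 hr compound treatment at 37 C. AC50 is obtained by modelling concentration-response data with the Hill equation.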

[18] = Cell Viability - LYMP2-006 (AID 978); further: series mostly up to about 92 µM; nearly all actives have a fitted effect of over 60% in size
In short: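 Human lymphoblastoid cells (LYMP2-006), 2500/well in complete medium, were treated with compound for 24 hr at 37 C. Cellular ATP was read by CellTiter-Glo luminescence after 30 min, and AC50 values came from Hill-equation fits of concentration-response data.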

[19] = Cell Viability - LYMP2-007 (AID 979);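 further: cells exposed to compound for 24 h before reading; nearly all actives have a fitted effect of over 60% in size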
In short: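 Luminescent ATP signal (CellTiter-Glo) serves as the viability read-out after 24 hr compound treatment of lymphoblastoid cells in complete medium at 37 C. Concentration-response data were fitted to the Hill equation to give AC50 values.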

[20] = Cell Viability - LYMP2-008 (AID 980); further: nearly all actives have a fitted effect of over 60% in size
In short: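 qHTS, human lymphoblastoid line, 2500 cells/well; 5 hr preincubation, 24 hr compound, 37 C. CellTiter-Glo ATP luminescence. AC50 via Hill equation. Tetraoctylammonium bromide positive control.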

Measured: outcome

Cc1ccc(N)cc1O
inactive: [1] | [2] | [3] | [4] | [5] | [6] | [7] | [8] | [9] | [10] | [11] | [12] | [13] | [14] | [15] | [16] | [17] | [18] | [19] | [20]

Nc1ccccc1N
inactive: [2] | [11] | [12] | [13] | [14] | [15] | [16] | [19]

CC(=O)O[C@@H]1CC(C)=C2[C@H]1[C@H](C)CC[C@H]2/C=C(\C)C(=O)O
inactive: [1] | [2] | [3] | [4] | [5] | [6] | [7] | [8] | [9] | [10] | [11] | [12] | [13] | [14] | [15] | [16] | [17] | [18] | [19] | [20]
